Hits are enriched below; roughly 2.4% of the tested compounds scored in any of these assays.
FEN1 inh: qHTS Assay for the Inhibitors of Human Flap endonuclease 1 (FEN1). P39748. Recombinant FEN1 flap cleavage, fluorescence, 15 min. Potency, µM (titrated, usually from 114 µM), for inactives: at the highest dose activity change, negative = inhibition, usual class: inhibitors. 390,000 tested, 0.35% active. AID 588795, 2011; also: % is scaled to controls: 0 for no effect and ±100 for the full control effect; nearly all actives have a fitted effect of over 65% in size
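Nuclease activity of 10 nM FEN1 was measured after 15 min of room-temperature exposure to titrated compounds, by adding 50 nM flap substrate and reading plates at 0 and 15 min.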
POLK inh: qHTS for Inhibitors of Polymerase Kappa; Potency, µM (series often up to 107 µM), inactives show at the top dose activity, negative = inhibition, most hits filed as inhibitors; AID 588579, 2011; DNA polymerase kappa (Homo sapiens), Q9UBT6; 400,000 tested, 0.53% active; purified Pol kappa, fluorescent DNA synthesis assay, 10 min; also: % is scaled to controls: 0 for no effect and ±100 for the full control effect
Target sequence (Q9UBT6 whole entry, looked up): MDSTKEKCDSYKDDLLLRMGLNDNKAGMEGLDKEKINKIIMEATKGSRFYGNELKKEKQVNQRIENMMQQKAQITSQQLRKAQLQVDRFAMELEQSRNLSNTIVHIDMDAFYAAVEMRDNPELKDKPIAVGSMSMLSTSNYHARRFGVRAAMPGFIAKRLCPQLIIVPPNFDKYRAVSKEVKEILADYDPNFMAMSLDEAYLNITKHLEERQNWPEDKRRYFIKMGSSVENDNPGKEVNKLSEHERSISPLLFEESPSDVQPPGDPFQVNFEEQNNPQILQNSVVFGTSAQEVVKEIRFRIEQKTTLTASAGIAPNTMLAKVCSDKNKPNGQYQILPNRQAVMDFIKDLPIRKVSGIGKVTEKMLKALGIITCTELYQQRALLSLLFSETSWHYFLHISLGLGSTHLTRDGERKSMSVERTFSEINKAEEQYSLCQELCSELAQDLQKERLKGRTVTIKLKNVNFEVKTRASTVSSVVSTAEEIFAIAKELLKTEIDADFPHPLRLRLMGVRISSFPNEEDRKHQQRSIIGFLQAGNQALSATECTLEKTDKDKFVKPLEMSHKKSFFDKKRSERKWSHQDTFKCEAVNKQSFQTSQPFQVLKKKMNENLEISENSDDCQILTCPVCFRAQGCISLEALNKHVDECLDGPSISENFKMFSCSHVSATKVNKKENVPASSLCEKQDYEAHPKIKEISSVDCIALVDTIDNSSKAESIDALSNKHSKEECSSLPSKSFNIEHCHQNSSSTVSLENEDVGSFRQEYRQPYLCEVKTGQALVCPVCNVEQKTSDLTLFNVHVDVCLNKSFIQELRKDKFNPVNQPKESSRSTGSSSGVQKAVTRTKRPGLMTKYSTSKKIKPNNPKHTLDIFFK
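50 nM final substrate added after 15 min RT preincubation of 10 nM Pol kappa with compound; fluorescence read at 0 and 10 min.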
Pol iota inh: qHTS for Inhibitors of Polymerase Iota | 390,000 tested, 1% active | Potency, µM (highest dose often 115 µM), for the others: at the top dose activity, negative = inhibition, usual class: inhibitors | Pol iota fluorescent replication assay, 10 min | DNA polymerase iota (Homo sapiens), Q9UNA4
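Pol iota at 10 nM preincubated 15 min with compounds at room temperature; reaction started with fluorescent substrate, 50 nM final. Fluorescence read kinetically at 0 and 10 min; buffer-only wells as negative control.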
WRN inhibitor: qHTS for Inhibitors of WRN Helicase | 360,000 tested, 0.46% active | WRN helicase unwinding, fluorescent forked duplex, kinetic | Bifunctional 3'-5' exonuclease/ATP-dependent helicase WRN (Homo sapiens), Q14191 | Potency, µM (top dose mostly 114 µM), for inactives: top-dose activity change, negative = inhibition, most hits filed as inhibitors | AID 651768, 2012; also: % is scaled to controls: 0 for no effect and ±100 for the full control effect; nearly all actives have a fitted effect of over 55% in size
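Kinetic red-fluorescence monitoring (525/598 nm) tracks WRN helicase activity after 100 nM fluorophore-quencher forked duplex and 2 mM ATP are added to 20 nM enzyme pretreated 15 min at room temperature with compound.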
Pol beta inh: qHTS Assay for Inhibitors of DNA Polymerase Beta; Potency, µM (highest dose often 114 µM), for inactives: at the highest dose activity change, negative = inhibition, hits mostly inhibitors; Pol beta primer extension/strand displacement, fluorescence kinetic; 340,000 tested, 1.3% active; also: % is scaled to controls: 0 for no effect and ±100 for the full control effect
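Curves were derived by four-parameter Hill fits of normalized qHTS data. The kinetic fluorescent primer-extension read was taken at 0 and 10 min after 50 nM substrate, following a 15 min room-temperature preincubation of 10 nM enzyme with compounds.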
Pol eta inh: qHTS for Inhibitors of Polymerase Eta | DNA polymerase eta (Homo sapiens), Q9Y253 | recombinant Pol eta, fluorescent DNA replication assay | Potency, µM (titrated, usually from 114 µM), for the others: at the highest dose activity change, negative = inhibition, actives largely listed as inhibitors | 390,000 tested, 1.2% active; also: % is scaled to controls: 0 for no effect and ±100 for the full control effect
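Pol eta at 10 nM preincubated with compounds 15 min at room temperature; reaction started with fluorescent substrate (50 nM final) and read kinetically at 0 and 10 min.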
Starred values were filed as active, the others as inactive; ? = inconclusive; . = no result shown; [ ] = dose if it differs, or a comment. Calls follow the shape of the dose curve; as a rule, active = well fitted curve in the direction sought with a large enough effect; inconclusive = small, poorly fitted or top-dose-only effect, or another doubt; inactive = no such curve, though single readings can be large; an effect the other way counts as inactive or inconclusive. Potency is read from the fitted curve at half-maximal effect.

SMILES	FEN1 inh	POLK inh	Pol iota inh	WRN inhibitor	Pol beta inh	Pol eta inh
CSc1cccc(NC(=O)Cn2ncn3c(cc4ccccc43)c2=O)c1	-12%	-2%	23%	.	2%	-13%
CCCCCCCCCCCCN1[C@@H](CC(=O)O)c2cc(C(F)(F)F)ccc2S1(=O)=O	-35%	?	?	-31%	.	45µM*
COc1ccccc1-n1c(SCC(=O)Nc2ccccc2C)nc(O)cc1=O	8%	-19%	56µM*	-13%[57.1 µM]	1%	-9%
Cc1ccc(Nc2ccc(N)cc2S(=O)(=O)O)cc1	-26%	-1%	?	-30%	?	40µM*
C=CCNc1nc(C(=O)OCC(=O)Nc2ccc(S(N)(=O)=O)cc2)cs1	8%	-27%	28µM*	-18%	.	56µM*
CC1(C)OC(=O)C2(Cc3cc([N+](=O)[O-])ccc3N3CCCCCC32)C(=O)O1 (stereo not drawn)	-14%	-17%	23%	.	.	.
CC(=O)Nc1ccccc1NS(=O)(=O)c1ccccc1NO	-2%	8%	-6%	.	.	.
Nc1cc(-c2ccncc2)c[nH]c1=O	1%	0%	10µM*	14%	-6%	?
CCc1ccc(NS(=O)(=O)c2ccc3[nH]cc(C(=O)NCCCOC(C)C)c(=O)c3c2)cc1	-10%	?	?	.	40µM*	?
CC(=O)NC(Cc1ccc([N+](=O)[O-])cc1)C(=O)NCC(N)C(=O)c1ccccc1 (stereo not drawn)	-2%	-8%	-10%	.	.	.
COc1ccc(S(=O)(=O)NCc2cccnc2)cc1NC(=O)c1ccccc1C	-14%	-28%	40µM*	-22%	.	?
O=C1NC(=S)N(C(=O)c2ccc(F)cc2)/C1=C/c1cccnc1	-7%	-9%	?	?	?	-10%
CCCCn1c(SCC(=O)c2ccc(O)c(O)c2)nc2ccsc2c1=O	7%	-22%	?	?	?	8.9µM*
Cn1ncc2c(N3CCN(c4ccccc4Cl)CC3)ncnc21	5%	-7%[60.1 µM]	-14%	.	3%	-5%
O=C1Nc2ccccc2/C1=C/c1cnc(-c2ccccc2)[nH]1	9%	-30%	?	?	22µM*	-30%
COC(=O)c1sc(N)c(C(=O)OC)c1COC(=O)CCNS(=O)(=O)c1ccc(C)cc1	-16%	-9%	89µM*	-12%[57.1 µM]	10%	?
COc1ccc2nc(SCC(=O)NCc3ccccc3)[nH]c2c1	3%	-18%	32%	-4%	92%	3%
Cc1ccc(-n2c3nc(=O)[nH]c(=O)c-3cc3cc([N+](=O)[O-])ccc32)cc1	-7%	-4%	?	?	49%	45µM*
O=C(NCCCN1CCOCC1)c1cccc(S(=O)(=O)NCc2ccccc2)c1	6%	-16%	45%	6%	.	-14%
CC1=NNC(=O)/C1=C\c1cn(-c2ccccc2)nc1-c1cccs1	-24%	-9%	?	-9%	18%	-16%
CCN(CC)C(=O)C1=C(C)NC(=O)NC1c1c(F)cccc1Cl (stereo not drawn)	-2%	-15%	12%	0%	89µM*	6%
Cc1ccc(N(CC(=O)Nc2ccc(Br)c(C)c2)S(=O)(=O)c2cccs2)cc1	-16%	-7%	-5%	.	-2%	-5%
COc1cc2c(C(=O)N3CCN(c4ccc(C)cc4)C(C)C3)cn(CC(C)C)c(=O)c2cc1OC (stereo not drawn)	-7%	2%	-14%	.	28%	-14%
COc1ccccc1CNC(=O)c1cc2cc3ccc(Cl)cc3nc2o1	0%	-3%	-22%	.	4%	-5%
O=c1cc(-c2ccc(O)cc2)oc2c(-c3c(O)cc(O)c4c(=O)cc(-c5ccc(O)cc5)oc34)c(O)cc(O)c12	?	?	?	-11%	.	25µM*
SMILES	FEN1 inh	POLK inh	Pol iota inh	WRN inhibitor	Pol beta inh	Pol eta inh
COCc1c(C(=O)N2CCc3ccccc32)oc2ccccc12	-13%	?	79µM*	-2%[11.6 µM]	-11%	-98%
Cc1ccc(OCc2nc3ccccc3n2Cc2ccccc2Cl)cc1	-16%	4%	-4%	.	6%	-12%
Cc1cc(C(=O)CSc2nnc3ccccn23)c(C)n1-c1ccccc1	4%	-2%	27%	21%	29%	-11%
N#Cc1nc(-c2ccc(OCc3ccccc3Cl)cc2)oc1N1CCCCCC1	0%	-13%	27%	.	.	.
Cc1ccc(S(=O)(=O)/N=C2\C=C(Nc3ccc(O)cc3)C(=O)c3ccccc32)cc1	?	-38%	45µM*	?	.	?
CCCOc1ccc(-c2nc(SCc3ccccc3)[nH]c(=O)c2C#N)cc1OC	-5%	-7%	35%	-24%	50µM*	-3%
Cc1ccc(-c2nn3c(C)nnc3s2)cc1NC(=O)c1ccc(-c2cccc(Cl)c2)o1	?	-24%	32µM*	50µM*	7.1µM*	?
COc1ccc(CCNC(=O)c2nnn(CC(=O)Nc3ccccc3C)c2N)cc1OC	-21%	-11%	?	-8%	20µM*	?
O=S1(=O)c2ccccc2N(Cc2ccccc2Cl)c2ccccc21	9%	0%	?	.	17%	-2%
Cc1cccc2c1-c1sc(C(=O)Nc3cccc([N+](=O)[O-])c3C)cc1CO2	-9%	-9%	7%	-3%	0.2µM*	-6%
O=c1c(-c2ccc(O)cc2)coc2c(C3OC(CO)C(O)C(O)C3O)c(O)ccc12 (stereo not drawn)	.	-12%[60.1 µM]	.	.	.	.
O=C(CSc1ccccn1)Nc1cccc(NC(=O)CSc2ccccn2)n1	-15%	-19%	?	-12%	10µM*	-6%
CC(=O)N(C1=C(O)c2ccccc2C(=O)C1=O)C1CCCCC1	-10%	-8%	29%	1%	21%	6%
O=C(NCCCN1CCCCCC1)c1cc2c(=O)oc3ccccc3c2s1	71µM*	-40%	50µM*	-12%	-11%	-6%
COc1ccc(N(CC(=O)Nc2cc(OC)cc(OC)c2)S(=O)(=O)c2c(C)noc2C)cc1	-10%	-28%	89µM*	.	0%	-20%
Cc1ccc2occ(CC(=O)Nc3nnc(C(C)C)s3)c2c1	3%	17%	79µM*	.	20%	-3%
